The record followed here is PubChem BioAssay (EPA / NIEHS).

Values joined by “and” are separate entries in the source; they are usually repeats but may differ in a detail not shown here. Identical values can stand only once. A structure can be active in one record and inactive in another. Active and inactive are the calls of the source. Rule for the calls: active = hit-call score of the fitted dose curve at least 0.9, where 1 is the maximum; inactive = score below 0.9.

Read-out in experiment [1]: Interleukin-6 (IL6), IL6 (gene 3569)
Description: BSK_CASM3C_IL6: BioMAP Diversity Plus: CASM3C Assay for Interleukin-6 (IL6) Biomarker Activity for (AID 2283040). Particulars: primary human coronary artery smooth muscle cells; actives raise or lower the signal.

Read-out in experiment [2]: Tissue plasminogen activator (tPA), PLAT (gene 5327)
The experiment in a line: BSK_BE3C_tPA: BioMAP Diversity Plus: BE3C Assay for Tissue plasminogen activator (tPA) Biomarker Activity (AID 2283041).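 For outcome: tPA level quantified by ELISA one day after compound addition.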 Particulars: primary human bronchial epithelial cells; actives raise or lower the signal. The essentials: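 Using human lung primary bronchial epithelial cells, tPA was measured by ELISA 24 h after dosing; data fitted relative to DMSO.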

Read-out in experiment [3]: Interleukin-8 (IL8), CXCL8 (gene 3576)
Description: BSK_CASM3C_IL8: BioMAP Diversity Plus: CASM3C Assay for Interleukin-8 (IL8) Biomarker Activity (AID 2283042).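 Note: IL-8 protein level quantified by ELISA.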 Particulars: primary human coronary artery smooth muscle cells; actives raise or lower the signal.

Read-out in experiment [4]: Human Leukocyte Antigen - DR isotype (HLADR), HLA-DRA (gene 3122)
Description: BSK_CASM3C_HLADR: BioMAP Diversity Plus: CASM3C Assay for Human Leukocyte Antigen - DR isotype (HLADR) Biomarker Activity (AID 2283043).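 Note: cell-surface HLA-DR protein level quantified by ELISA.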 Particulars: primary human coronary artery smooth muscle cells; actives raise or lower the signal.

Read-out in experiment [5]: Macrophage colony-stimulating factor (MCSF), CSF1 (gene 1435)
Description: BSK_CASM3C_MCSF: BioMAP Diversity Plus: CASM3C Assay for Macrophage colony-stimulating factor (MCSF) Biomarker Activity (AID 2283044).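 Note: M-CSF protein amount quantified by ELISA after 24 h exposure.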 Particulars: primary human coronary artery smooth muscle cells; actives raise or lower the signal.

Read-out in experiment [6]: Low-density lipoprotein receptor (LDLR), LDLR (gene 3949)
Description: BSK_CASM3C_LDLR: BioMAP Diversity Plus: CASM3C Assay for Low-density lipoprotein receptor (LDLR) Biomarker Activity (AID 2283045).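 Note: LDLR protein level on the cell surface quantified by ELISA.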 The settings on record: primary human coronary artery smooth muscle cells; actives raise or lower the signal.

Read-out in experiment [7]: Monocyte Chemoattractant Protein-1 (MCP1), CCL2 (gene 6347)
Description: BSK_CASM3C_MCP1: BioMAP Diversity Plus: CASM3C Assay for Monocyte Chemoattractant Protein-1 (MCP1) Biomarker Activity (AID 2283046).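 Note: MCP-1 level quantified by ELISA 24 h after dosing.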 The settings on record: primary human coronary artery smooth muscle cells; actives raise or lower the signal.

Experiment [8] in a line: BSK_CASM3C_Proliferation: Cell Proliferation Assessment in the BioMAP Diversity Plus: CASM3C Assay (AID 2283047).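 Note: sulforhodamine B total protein stain as relative cell number at 560 nm; sub-confluent cells exposed 48 h before staining; fitted both ways against DMSO so gain or loss of cell number.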 The settings on record: primary human coronary artery smooth muscle cells.
Read-out in experiment [9]: Monokine induced gamma interferon (MIG), CXCL9 (gene 4283)
Description: BSK_CASM3C_MIG: BioMAP Diversity Plus: CASM3C Assay for Monokine induced gamma interferon (MIG) Biomarker Activity (AID 2283048).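 Note: MIG protein level measured by ELISA.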 Particulars: primary human coronary artery smooth muscle cells; actives raise or lower the signal.

Read-out in experiment [10]: serum amyloid A (SAA), SAA1 (gene 6288)
Description: BSK_CASM3C_SAA: BioMAP Diversity Plus: CASM3C Assay for serum amyloid A (SAA) Biomarker Activity (AID 2283049).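 Note: SAA protein level quantified by ELISA.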 Particulars: primary human coronary artery smooth muscle cells; actives raise or lower the signal.

In the case of `C=CC(=O)OCC(F)(F)C(F)(F)C(F)(F)C(F)(F)C(F)(F)C(F)(F)C(F)(F)F`, the outcome in experiment [1], in experiment [2], in experiment [3], in experiment [4], in [5] and in [6] was inactive. Also, the result in [7], in experiment [8], in experiment [9] and in experiment [10] was inactive.

By AC50 is commonly meant the midpoint of the concentration-response curve, whichever way the signal moves. For the molecule `C#C[C@]1(O)CC[C@H]2[C@@H]3CCc4cc(OC)ccc4[C@H]3CC[C@@]21C`, the result in experiment [1], in experiment [2], in experiment [3], in [4], in experiment [5] and in experiment [6] was inactive. Moreover, the result in [7], in [9] and in experiment [10] was inactive. Also, the AC50 in experiment [8] was 0.253 µM (active).

As for `O=C(O)C(F)(OC(F)(F)C(F)(OC(F)(F)C(F)(F)C(F)(F)F)C(F)(F)F)C(F)(F)F` (stereo not given), the outcome in [1], in experiment [2], in [3], in experiment [4], in experiment [5] and in experiment [6] was inactive. The result in experiment [7], in experiment [8], in [9] and in experiment [10] was inactive.

Turning to `O=C(O)C(F)(F)C(F)(F)C(F)(F)C(F)(F)C(F)(F)C(F)(F)C(F)(F)C(F)(F)Cl`, the outcome in [1], in [3], in experiment [4], in experiment [5], in experiment [6] and in experiment [7] was inactive. In addition, the outcome in experiment [8], in experiment [9] and in experiment [10] was inactive. Besides, the AC50 in experiment [2] is 30 µM (active) and 20.4 µM (active).

Consider `O=C(O)C(F)(F)C(F)(F)OC(F)(F)F`, for which the outcome in experiment [1], in experiment [2], in experiment [3], in experiment [4], in experiment [5] and in [6] was inactive. For the same molecule, the outcome in [7], in experiment [8], in experiment [9] and in [10] was inactive.

Regarding `O=C(O)C(F)(F)C(F)(F)C(F)(F)C(F)(F)C(F)(F)C(F)(F)C(F)(F)C(F)(F)C(F)(F)C(F)(F)C(F)(F)C(F)(F)F`, the result in experiment [1], in experiment [2], in experiment [3], in [4], in [5] and in [6] was inactive. Also, the outcome in [7], in experiment [8] and in [9] was inactive. Further, the AC50 in [4] is 16.1 µM (active); in [10] it was 2.34 µM (active) and 3.54 µM (active).

For the molecule `O=C(O)C(F)(F)C(F)(F)C(F)(F)F`, the result in experiment [1], in experiment [2], in experiment [3], in [4], in [5] and in experiment [6] was inactive. For the same molecule, the result in [7], in experiment [8], in experiment [9] and in experiment [10] was inactive.

As for `N=C(N)C(F)(F)C(F)(F)C(F)(F)C(F)(F)C(F)(F)C(F)(F)C(F)(F)F`, the outcome in experiment [1], in [2], in experiment [3], in [4], in experiment [5] and in [6] was inactive. Also, the result in experiment [7], in experiment [8], in experiment [9] and in experiment [10] was inactive. Also, the AC50 in [4] was 30 µM (active); in experiment [6] it was 27.1 µM (active); in experiment [8], 46.1 µM (active).

With `C=CC(=O)OCC(F)(F)C(F)(F)C(F)(F)C(F)(F)COC(=O)C=C`, the AC50 is 7.96 µM (active) in experiment [1]; 8.82 µM (active) in experiment [2]; 17.8 µM (active) in experiment [4]; 34.9 µM (active) and 30 µM (active) in experiment [5]; 12.2 µM (active) in [6]; 45.8 µM (active) and 44 µM (active) in experiment [7]. The AC50 in [8] was 18.9 µM (active) and 31.4 µM (active); in experiment [9] it was 28.6 µM (active) and 31 µM (active); in experiment [10], 22.9 µM (active) and 16.1 µM (active). In addition, the outcome in experiment [1], in [2], in experiment [3], in [4] and in experiment [6] was inactive.

Take `OCCCC(F)(F)C(F)(F)C(F)(F)C(F)(F)C(F)(F)C(F)(F)C(F)(F)F`: the AC50 is 42.1 µM (active) and 48.2 µM (active) in experiment [1]; 35.7 µM (active) and 30 µM (active) in experiment [2]; 49 µM (active) in [3]; 23.3 µM (active) and 49 µM (active) in experiment [4]; 22.1 µM (active) and 43.6 µM (active) in experiment [5]; 43.7 µM (active) and 45.9 µM (active) in [6]. Moreover, the AC50 was 38.3 µM (active) and 28.9 µM (active) in [7]; 18.4 µM (active) and 20.3 µM (active) in experiment [8]; 41.7 µM (active) and 41.9 µM (active) in [9]; 37.6 µM (active) and 22.7 µM (active) in experiment [10]. Besides, the result in [3] was inactive.

`Oc1ccc(Nc2ccccc2)cc1`: the outcome in experiment [1], in experiment [2], in experiment [3], in experiment [5], in experiment [7] and in experiment [9] was inactive. In addition, in experiment [10], the outcome was inactive. Moreover, the AC50 is 2.54 µM (active) in [4], 2.43 µM (active) in experiment [6] and 30.1 µM (active) in experiment [8].

Turning to `CC(C)(C)C(=O)CC(=O)C(F)(F)C(F)(F)C(F)(F)F`, the result in [1], in [2], in experiment [3], in experiment [4], in experiment [5] and in experiment [6] was inactive. The outcome in experiment [7], in experiment [8], in [9] and in experiment [10] was inactive.

With `C=CC(F)(F)C(F)(F)C(F)(F)C(F)(F)C(F)(F)C(F)(F)C(F)(F)C(F)(F)F`, the outcome in [1], in experiment [2], in experiment [3], in experiment [4], in [5] and in experiment [6] was inactive. For the same molecule, the result in [7], in experiment [8], in experiment [9] and in [10] was inactive.

`Nc1ccc([N+](=O)[O-])cc1O`: the result in experiment [1], in experiment [2], in experiment [3], in experiment [4], in experiment [5] and in experiment [6] was inactive. Further, the result in experiment [7], in experiment [8], in experiment [9] and in experiment [10] was inactive.

For the molecule `Cc1ccc(S(=O)(=O)OCC(F)(F)C(F)(F)C(F)(F)C(F)(F)C(F)(F)C(F)F)cc1`, the result in experiment [1], in experiment [2], in experiment [3], in [4], in experiment [5] and in experiment [6] was inactive. Moreover, the result in experiment [7], in experiment [8], in experiment [9] and in experiment [10] was inactive.

Regarding `OCC(F)(F)C(F)(F)C(F)(F)C(F)F`, the result in [1], in experiment [2], in experiment [3], in experiment [4], in experiment [5] and in experiment [6] was inactive. For the same molecule, the outcome in [7], in experiment [8], in experiment [9] and in [10] was inactive. In addition, the AC50 in experiment [6] is 0.292 µM (active).

Turning to `FC(F)(F)C(F)(F)C(F)(F)C(F)(F)C(F)(F)C(F)(F)C(F)(F)C(F)(F)CCS`, the outcome in experiment [1], in experiment [2], in [3], in experiment [4], in [5] and in experiment [6] was inactive. Further, the result in [7], in experiment [8], in [9] and in experiment [10] was inactive.

`FC1CC(F)(F)C(F)(F)C1(F)F` (stereo not given): the outcome in experiment [1], in experiment [2], in experiment [3], in experiment [4], in experiment [5] and in experiment [6] was inactive. For the same molecule, the result in experiment [7], in [8], in experiment [9] and in experiment [10] was inactive.
